# Source: PubChem BioAssay
# Active and inactive are the calls of the source.
# What was measured:
# [1] = tested on: PRMT1 (protein arginine N-methyltransferase 1); assay: small molecules binding arginine methyltransferase PRMT1 – biochemical, small-molecule microarray, 635 nm fluorescence, primary screen (AID 1088); conditions: higher = more signal;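 further: binding of Prmt1 protein to compounds spotted on small-molecule microarray slides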
# [2] = growth effects on S. cerevisiae YJM789 – YJM789 clinical isolate, OD600, 24 h, basal, primary screen (AID 1089); conditions: higher = more signal, called active from +8 up or from −8 down;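 further: growth of clinical yeast isolate S. cerevisiae YJM 789 seeded 1000 cells per well; test concentration not given here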
# [3] = S. pombe growth modifiers, basal conditions – strain 972, OD600, 24 h, no modulator, primary screen (AID 1090);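 further: basal condition with compound alone and no growth modifier present; test concentration not given here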; conditions: S. pombe 972 growth, higher = more signal, called active from +8 up or from −8 down
# [4] = budding yeast growth modifiers under rapamycin – strain BY4716, OD600, 96 h, primary screen (AID 1091); further: test concentration not given here; conditions: S. cerevisiae BY4716 + rapamycin, higher = more signal, called active from +8 up or from −8 down
# [5] = target: Torsin-1A-interacting protein 2 (Homo sapiens) (UniProt Q8NFQ8); assay: small molecules binding lysate-expressed LULL1 – cell lysate, human LULL1 lysate, 635/667 nm fluorescence, primary screen (AID 1092); conditions: small-molecule microarray, hLULL1 lysate binding, 635 nm fluorescence; higher = more signal;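 further: probe is lysate of COS7 cells overexpressing human LULL1; score merges per-feature 667 nm fluorescence with signal-to-noise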
# Chain of Torsin-1A-interacting protein 2 (Homo sapiens) (Q8NFQ8 whole entry, looked up): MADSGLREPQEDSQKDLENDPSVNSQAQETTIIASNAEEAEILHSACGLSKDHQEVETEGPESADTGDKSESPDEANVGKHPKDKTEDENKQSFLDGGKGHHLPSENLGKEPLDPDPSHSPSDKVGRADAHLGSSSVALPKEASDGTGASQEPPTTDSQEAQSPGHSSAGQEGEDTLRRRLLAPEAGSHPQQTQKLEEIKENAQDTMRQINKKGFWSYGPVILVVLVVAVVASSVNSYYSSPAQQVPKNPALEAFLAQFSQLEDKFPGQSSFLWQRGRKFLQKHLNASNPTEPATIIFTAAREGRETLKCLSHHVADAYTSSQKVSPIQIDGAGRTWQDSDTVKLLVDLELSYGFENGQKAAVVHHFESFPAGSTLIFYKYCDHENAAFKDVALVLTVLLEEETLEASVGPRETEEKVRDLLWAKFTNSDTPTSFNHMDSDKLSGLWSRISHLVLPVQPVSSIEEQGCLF
# [6] = optical density change of DRC41 E. coli – strain DRC41, OD650, 24 h, E. coli filamentation project, primary screen (AID 1093);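 further: MC1000 strain lacking acrAB efflux and sulA so SOS filamentation is blocked; test concentration not given here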; conditions: E. coli DRC41 growth, higher = more signal, called active from +8 up or from −8 down
# [7] = probe aLefty2 binding to arrayed compounds – biochemical, biotinylated probe, 635/667 nm fluorescence, primary screen (AID 1094); conditions: small-molecule microarray, higher = more signal;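 further: score merges spot fluorescence near 667 nm with spot signal-to-noise ratio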
# [8] = tested on: Noggin (protein binding on small-molecule microarray); assay: small molecules binding Noggin protein – biochemical, 635/667 nm fluorescence, primary screen (AID 1095); conditions: 635 nm fluorescence, higher = more signal;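 further: score merges 667 nm feature fluorescence with signal to noise over triplicate slides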
# [9] = target: Neurogenic locus notch homolog protein 3 (Homo sapiens) (UniProt Q9UM47); assay: small molecules binding NOTCH3 protein – biochemical, 635/667 nm fluorescence, primary screen (AID 1096); conditions: small-molecule microarray, 635 nm fluorescence, higher = more signal
# Chain of Neurogenic locus notch homolog protein 3 (Homo sapiens) (Q9UM47 whole entry, looked up): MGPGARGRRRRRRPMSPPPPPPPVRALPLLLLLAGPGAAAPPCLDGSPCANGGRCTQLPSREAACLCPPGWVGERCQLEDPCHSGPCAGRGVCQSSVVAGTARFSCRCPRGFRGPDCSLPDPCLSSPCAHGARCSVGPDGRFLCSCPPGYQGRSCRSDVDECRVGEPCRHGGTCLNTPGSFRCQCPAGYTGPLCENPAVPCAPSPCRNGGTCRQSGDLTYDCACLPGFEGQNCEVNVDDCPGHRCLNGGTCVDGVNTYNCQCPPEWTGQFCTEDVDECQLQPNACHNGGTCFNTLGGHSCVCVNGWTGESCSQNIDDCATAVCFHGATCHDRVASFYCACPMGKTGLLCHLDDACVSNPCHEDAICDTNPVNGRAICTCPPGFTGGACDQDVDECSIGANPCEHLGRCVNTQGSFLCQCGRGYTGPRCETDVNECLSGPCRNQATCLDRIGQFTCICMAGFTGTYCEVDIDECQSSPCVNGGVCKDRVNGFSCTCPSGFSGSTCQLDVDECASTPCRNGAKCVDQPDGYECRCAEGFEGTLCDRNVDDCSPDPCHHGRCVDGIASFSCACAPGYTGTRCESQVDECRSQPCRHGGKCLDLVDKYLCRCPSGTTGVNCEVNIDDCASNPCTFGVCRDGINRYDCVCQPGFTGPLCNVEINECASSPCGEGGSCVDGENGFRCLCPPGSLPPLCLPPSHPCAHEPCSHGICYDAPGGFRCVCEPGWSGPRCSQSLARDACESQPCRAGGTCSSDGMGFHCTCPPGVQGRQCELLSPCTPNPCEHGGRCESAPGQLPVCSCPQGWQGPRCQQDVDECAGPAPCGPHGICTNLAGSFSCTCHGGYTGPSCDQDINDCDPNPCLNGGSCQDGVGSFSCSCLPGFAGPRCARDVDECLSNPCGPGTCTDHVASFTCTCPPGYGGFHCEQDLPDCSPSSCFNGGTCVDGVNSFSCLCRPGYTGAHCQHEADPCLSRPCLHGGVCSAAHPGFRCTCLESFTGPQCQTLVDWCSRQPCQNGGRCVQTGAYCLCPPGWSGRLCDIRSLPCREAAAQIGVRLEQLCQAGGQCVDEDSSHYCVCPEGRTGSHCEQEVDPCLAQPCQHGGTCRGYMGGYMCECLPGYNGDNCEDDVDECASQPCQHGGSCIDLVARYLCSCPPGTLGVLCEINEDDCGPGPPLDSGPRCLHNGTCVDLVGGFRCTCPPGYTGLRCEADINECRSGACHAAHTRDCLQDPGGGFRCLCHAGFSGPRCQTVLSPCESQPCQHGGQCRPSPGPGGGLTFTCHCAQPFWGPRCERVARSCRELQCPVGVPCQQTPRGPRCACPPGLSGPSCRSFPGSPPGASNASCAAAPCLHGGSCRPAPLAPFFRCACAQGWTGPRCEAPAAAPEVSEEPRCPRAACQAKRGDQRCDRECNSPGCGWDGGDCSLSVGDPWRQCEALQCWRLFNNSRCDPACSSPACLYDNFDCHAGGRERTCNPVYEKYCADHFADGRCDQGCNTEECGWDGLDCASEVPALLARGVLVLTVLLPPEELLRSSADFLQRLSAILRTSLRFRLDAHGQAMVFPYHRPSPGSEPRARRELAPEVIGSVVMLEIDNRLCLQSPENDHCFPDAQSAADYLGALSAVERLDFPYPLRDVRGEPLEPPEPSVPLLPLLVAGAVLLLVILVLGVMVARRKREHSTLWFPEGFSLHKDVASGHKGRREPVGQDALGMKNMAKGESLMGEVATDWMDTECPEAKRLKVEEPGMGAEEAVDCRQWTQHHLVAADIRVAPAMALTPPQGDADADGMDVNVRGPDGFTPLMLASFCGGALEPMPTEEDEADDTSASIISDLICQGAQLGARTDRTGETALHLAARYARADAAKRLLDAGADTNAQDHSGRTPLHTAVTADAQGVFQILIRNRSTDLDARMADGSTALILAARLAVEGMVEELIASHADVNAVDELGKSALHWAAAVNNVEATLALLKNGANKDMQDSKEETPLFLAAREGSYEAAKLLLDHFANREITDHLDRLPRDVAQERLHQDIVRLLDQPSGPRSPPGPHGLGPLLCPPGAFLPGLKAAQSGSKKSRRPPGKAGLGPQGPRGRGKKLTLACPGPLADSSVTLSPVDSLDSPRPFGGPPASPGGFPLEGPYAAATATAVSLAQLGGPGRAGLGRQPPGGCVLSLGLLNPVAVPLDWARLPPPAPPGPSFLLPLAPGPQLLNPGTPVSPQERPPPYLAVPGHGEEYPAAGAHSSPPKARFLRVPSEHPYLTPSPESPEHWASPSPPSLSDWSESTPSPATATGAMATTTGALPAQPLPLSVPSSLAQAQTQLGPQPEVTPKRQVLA
# [10] = probe aEGFR binding to arrayed compounds – biochemical, biotinylated probe, 635/667 nm fluorescence, primary screen (AID 1097); conditions: small-molecule microarray, higher = more signal;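 further: probe is a biotinylated anti-EGFR antibody binding compounds printed on slides; score combines fluorescence near 667 nm and signal to noise of each spot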
SMILES,composite z-score [1],z-score [2],z-score [3],z-score [4],composite z-score [5],z-score [6],composite z-score [7],composite z-score [8],composite z-score [9],composite z-score [10]
COCCCNC(=O)[C@]1(Cc2ccccc2N=[N+]=[N-])N=C(c2ccc(OCCCO)cc2)O[C@@H]1c1ccccc1N=[N+]=[N-],1.26,-0.922 (inactive),-0.808 (inactive),1.75 (inactive),2.72,0.561 (inactive),0.23,0.115,0.836,0.0656
C[n+]1ccc(CCCO)cc1,0.618,0.654 (inactive),-0.96 (inactive),0.316 (inactive),0.427,-2.1 (inactive),0.181,0.436,-0.13,0.0455
CC(C)N1CC=CC23O[C@@H]4C=CCCOC(=O)C4[C@H]2C(=O)N(CCO)[C@@H]3C1=O (stereo not given in full),0.291,-0.631 (inactive),-0.349 (inactive),-1.2 (inactive),-0.805,2.99 (inactive),-0.145,-0.736,-0.362,-0.203
CCOC(=O)C1=CC[C@@H](c2ccccc2)N(S(=O)(=O)c2ccc(C)cc2)C1,-0.363,0.483 (inactive),1.09 (inactive),2.72 (inactive),0.353,-0.855 (inactive),0.365,-0.0914,-0.198,-0.0521
COc1cc(OC)c(C(O)C2C=CC3C(=O)N(c4ccccc4)C(=O)C3N2Nc2ccc(C#N)cc2)cc1Br (stereo not given),0.977,-0.459 (inactive),1.86 (inactive),-0.772 (inactive),2.64,-0.409 (inactive),0.929,-0.109,1.15,0.621
COC(=O)[C@@]1(Cc2ccc(OC)cc2)[C@H]2c3cc(C(=O)N(C)C)n(Cc4nc5ccccc5[nH]4)c3C[C@H]2CN1C(=O)c1ccccc1,0.777,0.591 (inactive),1.49 (inactive),6.95 (inactive),3.61,-0.648 (inactive),0.3,0.493,1.02,0.329
CCOc1cc(C(O)C2C=CC3C(=O)N(C4CCCCC4)C(=O)C3N2Nc2ccc(OC)cc2)ccc1O (stereo not given),1.17,-0.344 (inactive),-0.118 (inactive),-0.129 (inactive),3.21,-0.0874 (inactive),0.0252,0.163,1.05,0.0295
COCC(=C=CC[C@H](O)c1cccc(OCCO)c1)C[C@H](O)c1ccccn1,1.02,0.941 (inactive),0.44 (inactive),0.371 (inactive),1.88,0.559 (inactive),-0.166,0.704,0.0673,0.0149
CC=CC(O)C1C=CC2C(=O)N(C)C(=O)C2N1Nc1ccc([N+](=O)[O-])cc1[N+](=O)[O-] (stereo not given),0.0758,0.837 (inactive),0.325 (inactive),1.67 (inactive),3.57,-1.06 (inactive),-0.0478,-0.448,-0.44,-0.342
COc1cc2c(cc1OC)CN(C(=O)[C@@H]1[C@H]3C(=O)O[C@H](c4ccccc4)[C@H](c4ccccc4)N3[C@H](c3ccccc3OCCO)[C@@]13C(=O)Nc1ccc(C#CC4(O)CCCCCC4)cc13)CC2,1.54,2.74 (inactive),0.563 (inactive),5.14 (inactive),2.09,2.26 (inactive),0,0.56,0.896,-0.0357
C=CC[C@@]12N=C(c3ccc(OCCCO)cc3)O[C@@H]1c1ccccc1N(CCS(=O)(=O)c1ccccc1)C2=O,1.55,-0.484 (inactive),-1.56 (inactive),0.793 (inactive),2.34,1.45 (inactive),-0.291,1.28,1.13,0.0153
CCOC(=O)C1=CC[C@@H](c2cc(Cl)ccc2Cl)N(S(=O)(=O)c2ccc(C)cc2)[C@H]1c1ccc(OC)cc1,-0.393,1.31 (inactive),2.17 (inactive),1.43 (inactive),0.506,-0.0891 (inactive),0.754,-0.546,-0.329,0.379
CN(C)CCCCNC(=O)[C@H]1C[C@H]2C(=O)N[C@@H](CCCCN(C)C)C(=O)N2[C@H]1c1cccc(OCCO)c1,1.53,0.328 (inactive),1.22 (inactive),-0.378 (inactive),2.74,-0.0359 (inactive),-0.0474,1.38,0.993,-0.219
CN(C)CCCCNC(=O)[C@H]1C[C@H]2C(=O)N3CCC[C@H]3C(=O)N2[C@H]1c1ccc(O)cc1,0.765,-0.859 (inactive),1.1 (inactive),-0.384 (inactive),0.391,1.27 (inactive),-0.234,-0.439,0.229,-0.45
CN(C)CCCNC(=O)[C@@]1(C)c2ccccc2C(=O)N(Cc2cc(C(F)(F)F)cc(C(F)(F)F)c2)[C@H]1c1ccc(CO)cc1,0.0376,0.113 (inactive),-1.83 (inactive),-0.945 (inactive),0.324,-0.72 (inactive),-0.192,-1.19,-0.35,-0.186
CCCCC(CC)C(O)C1C=CC2C(=O)N(c3ccccc3)C(=O)C2N1Nc1ccc([N+](=O)[O-])cc1 (stereo not given),1.55,-0.777 (inactive),-0.126 (inactive),1.44 (inactive),3.65,-0.191 (inactive),0.0958,0.547,1.03,0.11
CCCC[C@@H]1C[C@H]1[C@@H](NC(=O)c1ccccc1)c1ccc(Cl)cc1,-1.36,0.222 (inactive),-1.96 (inactive),-2.01 (inactive),0.0826,-1.49 (inactive),-0.204,-2.06,-1.77,-0.421
CC(C)(C)OC(=O)CC[C@]1(C(=O)O)N=C(c2ccc(OCCCO)cc2)O[C@H]1c1ccccc1CN=[N+]=[N-],-0.619,0.832 (inactive),0.291 (inactive),-0.683 (inactive),2,0.275 (inactive),-0.0991,-0.465,0.168,-0.103
O=C(CS)NCCCCCCNC(=O)[C@@H]1C[C@@H]2C(=O)N3CCC[C@H]3C(=O)N2[C@@H]1c1cccc(OCCO)c1,1.35,-1.69 (inactive),0.335 (inactive),-0.365 (inactive),2.35,1.2 (inactive),0.177,0.488,1,0.0195
C=CC[C@@H](OC(=O)Nc1ccc(OC)cc1)c1ccc(OCCO)cc1,-0.424,-0.348 (inactive),-3.59 (inactive),0.126 (inactive),-0.0818,0.743 (inactive),-0.0304,-0.929,-0.801,-0.338
CCOC(=CC(=O)OC)CC(O)c1cccc(Cl)c1 (stereo not given),1.39,-4.05 (inactive),-7.01 (inactive),-1.53 (inactive),2.4,0.341 (inactive),-0.125,-0.673,0.27,-0.128
